Active and inactive are the calls of the source. Unless noted, how the calls were made is not given here.
Legend:
[1] = target: 6-phosphogluconate dehydrogenase, decarboxylating (Homo sapiens) (UniProt P52209); assay: 6PGD enzyme inhibitors, primary screen, biochemical, human, recombinant enzyme, NADPH absorbance (AID 1159550;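 active means at least 20% inhibition of 6-phosphogluconate dehydrogenase activity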); settings: recombinant 6PGD, NADPH absorbance 341 nm; at 10 µM; stronger effect = higher value
[2] = differential killing of epithelial or mesenchymal cells, primary screen, imaging, PC-3E GFP, TEM4-18 mCherry, co-culture (AID 1345086;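 active means compounds killing one labelled cell type while sparing the other, by normalised counts and ratio limits, not self-fluorescent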;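 on all read-outs here: cells exposed to compound for 72 h before imaging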;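 on red/green cell ratio (normalised): normalised mesenchymal count divided by normalised epithelial count so high means epithelial killing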); settings: imaging cell counts, at 1 µM; for red/green cell ratio (normalised): actives lie on both sides
[3] = tested on: Aerobactin synthetase IucA (Klebsiella pneumoniae hvKP1); assay: Biochemical IucA enzyme inhibition primary screen of the Spectrum library (AID 1346200); settings: malachite green pyrophosphate, A620, at 8 µM, stronger effect = lower value;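 further: 100% = wells without compound and 0% = wells lacking enzyme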
[4] = target: Mitogen-activated protein kinase 7 (Homo sapiens) (UniProt Q13164); assay: ERK5 transactivation activators in reporter cells, primary screen, cell-based, HTS (AID 1508626;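 active means luciferase signal above three times the same-plate solvent-only control wells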;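 further: luciferase driven by Gal4-ERK5 fusion binding five Gal4 sites before minimal TATA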); settings: HeLa Gal4-ERK5 transactivation, 18 h, at 5 µM, stronger effect = higher value
[5] = measured here: epithelial PC-3E GFP cell survival
[6] = measured here: mesenchymal TEM4-18 mCherry cell survival
[7] = counts scaled to control wells, 1 = unselective

Sequence of Mitogen-activated protein kinase 7 (Homo sapiens) (Q13164 whole entry, looked up, the tested form may be a part): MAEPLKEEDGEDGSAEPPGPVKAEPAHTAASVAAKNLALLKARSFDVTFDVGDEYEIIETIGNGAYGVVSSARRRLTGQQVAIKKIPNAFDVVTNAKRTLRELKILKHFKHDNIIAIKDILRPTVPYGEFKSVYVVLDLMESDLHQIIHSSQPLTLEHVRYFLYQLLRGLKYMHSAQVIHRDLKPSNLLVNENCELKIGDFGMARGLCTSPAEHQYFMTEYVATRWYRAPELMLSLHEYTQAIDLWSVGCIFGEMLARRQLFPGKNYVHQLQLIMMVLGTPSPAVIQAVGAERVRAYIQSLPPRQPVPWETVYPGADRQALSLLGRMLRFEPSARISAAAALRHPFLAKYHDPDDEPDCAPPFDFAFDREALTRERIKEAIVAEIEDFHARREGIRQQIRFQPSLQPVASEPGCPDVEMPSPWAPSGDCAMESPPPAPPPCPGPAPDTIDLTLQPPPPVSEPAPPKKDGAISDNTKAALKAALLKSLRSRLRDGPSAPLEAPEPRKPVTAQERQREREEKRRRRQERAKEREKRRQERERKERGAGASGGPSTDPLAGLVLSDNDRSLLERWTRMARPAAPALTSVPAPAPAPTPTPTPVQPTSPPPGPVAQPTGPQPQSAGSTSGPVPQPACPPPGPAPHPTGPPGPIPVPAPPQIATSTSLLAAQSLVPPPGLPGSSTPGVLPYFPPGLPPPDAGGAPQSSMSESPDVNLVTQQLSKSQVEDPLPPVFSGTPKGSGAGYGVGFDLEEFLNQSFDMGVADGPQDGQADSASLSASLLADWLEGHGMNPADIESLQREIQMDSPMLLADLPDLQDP
Sequence of 6-phosphogluconate dehydrogenase, decarboxylating (Homo sapiens) (P52209 whole entry, looked up): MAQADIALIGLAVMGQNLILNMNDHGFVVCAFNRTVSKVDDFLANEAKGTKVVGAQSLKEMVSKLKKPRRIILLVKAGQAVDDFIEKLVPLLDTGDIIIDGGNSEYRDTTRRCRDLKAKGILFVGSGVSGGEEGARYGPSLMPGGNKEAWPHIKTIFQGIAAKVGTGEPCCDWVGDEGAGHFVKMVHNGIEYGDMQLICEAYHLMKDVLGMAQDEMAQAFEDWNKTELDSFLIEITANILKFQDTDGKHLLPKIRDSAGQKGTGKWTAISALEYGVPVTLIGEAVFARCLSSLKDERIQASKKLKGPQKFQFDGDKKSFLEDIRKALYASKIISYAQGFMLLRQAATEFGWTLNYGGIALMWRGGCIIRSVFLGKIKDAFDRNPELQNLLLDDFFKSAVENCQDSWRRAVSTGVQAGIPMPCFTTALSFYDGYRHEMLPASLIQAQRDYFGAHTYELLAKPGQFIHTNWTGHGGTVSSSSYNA

C/C=C/c1ccc2c(c1)OCO2
inhibition [1]: -4.44% (inactive)
red/green cell ratio (normalised) [2]: 0.96 (inactive)
normalised cell number [2, 5]: 1.11
normalised cell number [2, 6]: 1.06
activity remaining [3]: 80.6% (inactive)
luciferase signal [4]: 296 AU (active)

CC1(C)C(=O)[C@@H]2O[C@@H]2[C@@]2(C)C1C[C@@H](O)[C@]1(C)C2CC[C@@]2(C)[C@H](c3ccoc3)OC(=O)C3OC321 (stereo partly specified)
inhibition [1]: 4.53% (inactive)
red/green cell ratio (normalised) [2]: 1.01 (inactive)
normalised cell number [2, 5]: 1.01
normalised cell number [2, 6]: 1.01
activity remaining [3]: 96.1% (inactive)
luciferase signal [4]: 24 AU (inactive)

COc1ccc(/C=C/c2cc(O)cc(O)c2)cc1
inhibition [1]: 16.8% (inactive)
red/green cell ratio (normalised) [2]: 1.08 (inactive)
normalised cell number [2, 5]: 0.95
normalised cell number [2, 6]: 1.03
activity remaining [3]: 103% (inactive)
luciferase signal [4]: 176 AU (inactive)

CC1(C)C2CC(=O)[C@]3(C)C(CC[C@@]4(C)[C@H](c5ccoc5)OC(=O)C5OC543)[C@@]2(C)[C@@H](O)C[C@H]1O (stereo partly specified)
inhibition [1]: -2.4% (inactive)
red/green cell ratio (normalised) [2]: 1.04 (inactive)
normalised cell number [2, 5]: 0.78
normalised cell number [2, 6]: 0.8
activity remaining [3]: 107% (inactive)
luciferase signal [4]: 80 AU (inactive)

O=C1NC(=O)C(=O)C(=O)N1
inhibition [1]: -13.9% (inactive)
red/green cell ratio (normalised) [2]: 0.89 (inactive)
normalised cell number [2, 5]: 1.09
normalised cell number [2, 6]: 0.98
activity remaining [3]: 123% (inactive)
luciferase signal [4]: 44 AU (inactive)

CC(C)=CCCC1(C)C=Cc2c(O)c3c(c(CC=C(C)C)c2O1)OC12C(=CC4CC1C(C)(C)OC2(C/C=C(/C)C(=O)O)C4O)C3=O (stereo unspecified)
inhibition [1]: 3.01% (inactive)
red/green cell ratio (normalised) [2]: 0.97 (inactive)
normalised cell number [2, 5]: 0.89
normalised cell number [2, 6]: 0.87
activity remaining [3]: 106% (inactive)
luciferase signal [4]: 88 AU (inactive)

O=C1c2ccccc2-c2cccc3cccc1c23
inhibition [1]: -2.36% (inactive)
red/green cell ratio (normalised) [2, 7]: 0.82 (inactive)
normalised cell number [2, 5]: 1.23
normalised cell number [2, 6]: 1.01
activity remaining [3]: 106% (inactive)
luciferase signal [4]: 64 AU (inactive)

COC(=O)[C@]1(C)CC[C@]2(C)CC[C@]3(C)C4=CC=C5C(=CC(=O)C(O)=C5C)[C@]4(C)CC[C@@]3(C)[C@@H]2C1
inhibition [1]: 9.49% (inactive)
red/green cell ratio (normalised) [2]: 0.14 (inactive)
normalised cell number [2, 5]: 0.01
normalised cell number [2, 6]: 0
activity remaining [3]: 87.2% (inactive)
luciferase signal [4]: 152 AU (inactive)

Cc1[nH]c2ccccc2c1CN(C)C
inhibition [1]: -5.39% (inactive)
red/green cell ratio (normalised) [2]: 0.92 (inactive)
normalised cell number [2, 5]: 0.99
normalised cell number [2, 6]: 0.91
activity remaining [3]: 101% (inactive)
luciferase signal [4]: 44 AU (inactive)

O=[N+]([O-])c1ccc(O)c([N+](=O)[O-])c1
inhibition [1]: -2.82% (inactive)
red/green cell ratio (normalised) [2]: 0.86 (inactive)
normalised cell number [2, 5]: 1.08
normalised cell number [2, 6]: 0.93
activity remaining [3]: 110% (inactive)
luciferase signal [4]: 44 AU (inactive)

N#Cc1c(Cl)c(Cl)c(Cl)c(C#N)c1Cl
inhibition [1]: -66.6% (inactive)
red/green cell ratio (normalised) [2]: 0.93 (inactive)
normalised cell number [2, 5]: 0.04
normalised cell number [2, 6]: 0.04
activity remaining [3]: 108% (inactive)
luciferase signal [4]: 604 AU (active)

C=C(C)c1cc2cc(C(C)=O)c(O)cc2o1
inhibition [1]: 13.2% (inactive)
red/green cell ratio (normalised) [2]: 0.8 (inactive)
normalised cell number [2, 5]: 1.14
normalised cell number [2, 6]: 0.92
activity remaining [3]: 104% (inactive)
luciferase signal [4]: 64 AU (inactive)

COc1c2c(cc3c1OCO3)CC[N+](C)=C2
inhibition [1]: 8.25% (inactive)
red/green cell ratio (normalised) [2, 7]: 1.03 (inactive)
normalised cell number [2, 5]: 0.97
normalised cell number [2, 6]: 1
activity remaining [3]: 99.6% (inactive)
luciferase signal [4]: 20 AU (inactive)

CC(=O)C1CCC2C3CCC4C[C@H](O)CCC4(C)C3C[C@H](O)C12C (stereo partly specified)
inhibition [1]: -3.34% (inactive)
red/green cell ratio (normalised) [2]: 1.12 (inactive)
normalised cell number [2, 5]: 0.99
normalised cell number [2, 6]: 1.11
activity remaining [3]: 112% (inactive)
luciferase signal [4]: 32 AU (inactive)

CC(C)CCCC1(C)C=Cc2c(O)c3c(c(CCC(C)C)c2O1)OC12C(CC4CC1C(C)(C)OC2(CCC(C)C(=O)O)C4O)C3=O (stereo unspecified)
inhibition [1]: 0.442% (inactive)
red/green cell ratio (normalised) [2]: 0.9 (inactive)
normalised cell number [2, 5]: 0.98
normalised cell number [2, 6]: 0.88
activity remaining [3]: 98% (inactive)
luciferase signal [4]: 76 AU (inactive)

CC[C@@]1(O)C[C@H](O)c2c(cc3c(c2O)C(=O)c2c(O)ccc(O)c2C3=O)[C@H]1C(=O)OC
inhibition [1]: 10.8% (inactive)
red/green cell ratio (normalised) [2]: 0.85 (inactive)
normalised cell number [2, 5]: 0.96
normalised cell number [2, 6]: 0.82
activity remaining [3]: 112% (inactive)
luciferase signal [4]: 52 AU (inactive)

COc1ccc(C(=O)O)cc1OC
inhibition [1]: 7.84% (inactive)
red/green cell ratio (normalised) [2]: 0.77 (inactive)
normalised cell number [2, 5]: 1.22
normalised cell number [2, 6]: 0.94
activity remaining [3]: 78.5% (inactive)
luciferase signal [4]: 40 AU (inactive)

NCC(=O)c1ccccc1
inhibition [1]: -6.79% (inactive)
red/green cell ratio (normalised) [2]: 0.98 (inactive)
normalised cell number [2, 5]: 1.03
normalised cell number [2, 6]: 1.02
activity remaining [3]: 114% (inactive)
luciferase signal [4]: 56 AU (inactive)

CCOC(=O)C1C(C=C(C)C)C1(C)C (stereo unspecified)
inhibition [1]: -0.74% (inactive)
red/green cell ratio (normalised) [2]: 0.99 (inactive)
normalised cell number [2, 5]: 1.19
normalised cell number [2, 6]: 1.18
activity remaining [3]: 107% (inactive)
luciferase signal [4]: 60 AU (inactive)

CC(=O)Oc1c2c(c(CC=C(C)C)c3c1C(=O)C1=C[C@@H]4CC5C(C)(C)OC(C/C=C(\C)C(=O)O)(C4=O)[C@@]15O3)OC(C)(CCC=C(C)C)C=C2 (stereo partly specified)
inhibition [1]: 23.4% (active)
red/green cell ratio (normalised) [2, 7]: 0.83 (inactive)
normalised cell number [2, 5]: 1.18
normalised cell number [2, 6]: 0.98
activity remaining [3]: 120% (inactive)
luciferase signal [4]: 140 AU (inactive)

COc1cc2c(cc1OC)[C@@H]1C(=O)c3ccc4oc(C(C)C)cc4c3O[C@@H]1CO2
inhibition [1]: 4.17% (inactive)
red/green cell ratio (normalised) [2]: 0.79 (inactive)
normalised cell number [2, 5]: 1.25
normalised cell number [2, 6]: 0.98
activity remaining [3]: 104% (inactive)
luciferase signal [4]: 76 AU (inactive)

— PubChem BioAssay
